According to PubChem BioAssay AID743402 (Broad Institute, 2014):
Among all 1,200 compounds or so, about 140 (12%) were called active.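 Rule for the calls: active = fitted curve falls past -35% activity change at a dose under twice the top valid dose, in every replicate test; inconclusive = replicate tests disagree on the call; inactive = the rest, including activity in the opposite direction.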 A selection follows.

assay: CFTR-F508del correctors, dose response, FRT cells, YFP quenching, cherry-pick (AID 743402); details: FRT CFTR-F508del YFP iodide quenching, 24 h, channel opened with forskolin and a potentiator; series mostly up to 26 µM;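 note: compounds act as correctors raising surface CFTR-F508del before acute activation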

Activity change, negative = more quenching (active), inactive:
O=C1c2ccccc2C(=O)c2c1cccc2N(CCO)CCO
COc1ccc(S(=O)(=O)NCc2ccccn2)cc1NC(=O)c1ccccc1F
COc1cccc(N2CCN(C(=O)c3ccc(CS(=O)c4ccc(C)cc4)o3)CC2)c1 (centres undefined)
O=C(NCCOc1ccccc1)c1cc([N+](=O)[O-])ccc1N1CCOCC1
COc1ccc(OC)c(-c2cnc(OC(C)(C)C)nc2OC(C)(C)C)c1
COc1ccc([C@H]2CC(=O)C=C(c3c(OC)cccc3OC)C2)cc1
CC(C)C[C@H]1CN([C@@H](CC(C)C)CN2CCC[C@@H]2CN2C(=S)NC[C@@H]2Cc2ccc(O)cc2)C(=S)N1CCc1ccccc1
CCOC(=O)c1c(C)[nH]c(C(=O)N/N=C\c2ccccc2O)c1C
N#CC1=C(N)Oc2cc(N)ccc2C1c1cccc(F)c1 (centres undefined)
COc1ccccc1C#Cc1ccc2c(c1)O[C@@H](CN(C)Cc1cccnc1)[C@H](C)CN([C@H](C)CO)S2(=O)=O
COc1ccc([C@H]2C[C@H](O)[C@@H](n3cc(-c4ccc(F)cc4)nn3)CN2Cc2cccs2)cc1
COc1cc(C(=O)Nc2ccccc2C(=O)Nc2ccccn2)cc(OC)c1OC
COc1cccc(S(=O)(=O)N(C)C[C@@H]2Oc3cc(C4=CCCC4)ccc3S(=O)(=O)N([C@H](C)CO)C[C@H]2C)c1
CCCCNC(=O)CSc1nc2ccc(C)cc2[nH]1
COc1cc(/C=C(\C#N)c2nc3ccccc3[nH]2)cc(OC)c1O
O=C(NCCN1C(=O)S/C(=C\c2ccc(OC(F)F)cc2)C1=O)c1cnccn1
CC(=O)Nc1cccc(-c2ccnc3c2CC(C)(C(=O)Nc2ccc4c(c2)OCO4)O3)c1 (centres undefined)
O=C(NN=C1CCCC1)c1[nH]c2ccc(Cl)cc2c1-c1ccccc1
COc1cc(OC)c2c(-c3cccc(-c4sccc4C(C)=O)c3)cc(=O)oc2c1
CC(C)Oc1ncnc2c1[nH]c1ccccc12
O=c1[nH]c(/C=C/c2ccccc2F)nc2ccccc12
Cc1cccc(N2CCN(C(=O)c3ccc4[nH]c(C)c(C)c4c3)CC2)c1C
O=C1C=CCC(/C=C/c2ccccc2)O1 (centres undefined)
COc1ccc2c3c([nH]c2c1)[C@@H](CO)N(C(=O)C1CCOCC1)CC31CCN(Cc2cccc(F)c2)CC1
CN(Cc1ccccc1)S(=O)(=O)c1ccc(NC(=S)NC(=O)C2CCCC2)cc1
COc1ccc(NC(=O)c2nc(C)c(C3(C)CC(c4cccnc4)=NO3)s2)cc1 (centres undefined)
COc1ccc(C(=O)OCC(=O)N2C(C)CCCC2C)cc1S(=O)(=O)N1CCOCC1 (centres undefined)
Cc1ccc(/C=N/NC(=O)c2ccc3ccccc3c2)s1
COc1ccc(C2=Nn3c(nnc3-c3ccccc3F)SC2)cc1OC1CCOC1 (centres undefined)
O=C(N/N=C/c1c(O)ccc2ccccc12)c1ccc(CO)nc1
C[C@H](CO)N1C[C@H](C)[C@@H](CN(C)Cc2ccc(Cl)c(Cl)c2)Oc2ccc(NC(=O)Nc3ccc(C(F)(F)F)cc3)cc2CC1=O
Cc1cc(NCc2ccccn2)n2nc(C)c(-c3ccccc3)c2n1
COc1ccc(OC)c(/C(C)=N\NC(=O)c2cc3cc(Cl)ccc3n2C)c1
COc1ccc(CCNc2c3ccccc3nc3ccccc23)cc1OC
CCOC(=O)c1sc(Nc2nc(C)cc(C)n2)nc1C
COc1ccc(C)cc1Nc1c2c(nc3ccccc13)CCC2
O=S(=O)(Cc1ccc(Cl)cc1Cl)c1ccc(Cl)cc1
Cc1onc(-c2ccccc2Cl)c1C(=O)N1CCN(c2cccc(Cl)c2)CC1
CCN(Cc1ccccc1)c1ccc(/C=N/N=C(N)N)cc1
Cc1nn2cc(-c3cccc(Cl)c3)cnc2c1Br
N#C[C@H]1[C@H](c2ccc(C3=CCCCC3)cc2)[C@@H](CO)N1C(=O)NC1CCCCC1
CCc1ccc(OCc2n[nH]c(=S)n2C(C)CCCC(C)C)cc1 (centres undefined)
CCOc1ccc2[nH]c(C(=O)N/N=C/c3ccc(OC)cc3)cc2c1
O=C(N/N=C/c1cccs1)c1cc(C2CC2)nc2ccccc12
C/C(=N\NC(=O)c1cc(-c2cccs2)nc2ccccc12)c1ccccn1
CCOC(=O)c1cc2c(=Cc3ccc(N(C)C)cc3)c3ccccc3n2[n+]1C
O=C1c2ccccc2C(=O)c2c1cccc2N1CCCC1
Cc1ccc(S(=O)(=O)N2CCCCC2CCNC(=O)C(=O)NCc2ccccc2)cc1 (centres undefined)
COc1ccc(NC(=O)Nc2ccc3c(c2)C(=O)N([C@H](C)CO)C[C@@H](C)[C@H](CN(C)Cc2ccc(C(F)(F)F)cc2)OCCCC[C@H](C)O3)cc1
COc1ccc(COc2cc(-c3cccc(OC)c3)nc3ccc(NC(=O)c4ccc(OC)cc4)cc23)cc1
CCCCN1C(=O)CC(C(=O)OCC)=C1C
CC1(C(=O)NCc2cccs2)Cc2c(-c3ccc4c(c3)OCO4)ccnc2O1 (centres undefined)
CC1=NN(c2ccccc2)C(=O)C1N=Nc1cccc(O)c1 (centres undefined)
O=C1CC(c2ccccc2)CC2=C1C=Nc1ccccc1N2 (centres undefined)
CCc1c(C)nc2ncnn2c1NCCc1ccc(OC)cc1
COc1ccc(CCNc2ncnc3c2oc2ccccc23)cc1OC
O=C1CN(S(=O)(=O)Cc2ccccc2)C[C@@H]2[C@@H](c3ccc(C#Cc4cccc(F)c4)cc3)[C@H](CO)N12
Cc1ccc2nc(-c3ccc4c(c3)OCCO4)cn2c1
CCCCNC(=O)C(=O)Nc1ccc2c(c1)N(S(=O)(=O)c1cccs1)CCC2
COc1cccc(/C=N/NC(=O)C(=O)Nc2ccccc2OC(F)(F)C(F)F)c1O
Cc1ccc(-c2nn(-c3ccccc3)cc2C(=O)N2CCN(c3ccccn3)CC2)cc1
COc1ccc(S(=O)(=O)N(C(=O)C(C)C)c2ccc3oc(=O)sc3c2)cc1
COc1nc(-c2ccccc2)cc(-c2ccc3c(c2)OCO3)c1C#N
C/C(=N\NC(=O)c1c(Cl)c(C)nn1C)c1ccc(NC(=O)C2CCC2)cc1
COc1ccc2c(c1)sc(N)[n+]2Cc1cc(C)cc2cccnc12
CCN(CC)c1ccc(/C=N/NC(=O)c2ccco2)c(O)c1
Cc1cc(N/N=C/c2ccccc2O)c2ccccc2n1
Cc1ccccc1-c1nc(CS(=O)(=O)CC(=O)NCc2ccccc2)c(C)o1
Cc1ccc(-c2ccc3c(c2)O[C@H](CN(C)Cc2ccccn2)[C@@H](C)CN([C@H](C)CO)S3(=O)=O)cc1
COc1ccc(S(=O)(=O)Nc2ccc3c(c2)C(=O)N([C@H](C)CO)C[C@@H](C)[C@@H](CN(C)Cc2ccc(Cl)c(Cl)c2)O3)cc1
c1coc(-c2nc3ccccc3s2)c1
Clc1ccc2c(c1)-c1ccccc1C1=NCCN12
Cc1ccc(N(C)S(=O)(=O)c2ccc(-c3cnc(C4CC4)o3)cc2)cc1
Cc1ccnc2c1ccc1cccnc12
Cc1ccc(COc2ccccc2-c2cc(C(=O)N/N=C/c3cccnc3)[nH]n2)cc1
CC(C)(C)c1cc(C(=O)NN)n(Cc2ccc(Cl)cc2Cl)n1
COc1ccccc1Nc1c2c(nc3ccccc13)CCC2
CC(=NNC(=S)N1CC2CCC(CC2)C1)c1cnccn1
COc1cc(NC(=O)N2CCNC2=O)cc(C(=O)Nc2cccc(C(F)(F)F)c2)c1
COc1ccc(-c2ccc3oc(-c4ccc(OC)cc4)c(C#CCO)c3c2)cc1
COCCCN=C1NN=C(c2cc(C)n(Cc3ccco3)c2C)CS1
CC(=O)N1CCc2c(sc(NC(=O)c3ccc4c(c3)OCCO4)c2C#N)C1
O=C(c1cccc(S(=O)(=O)N2CCN(c3ccc(F)cc3)CC2)c1)N1CCCC(C(F)(F)F)C1 (centres undefined)
COc1ccccc1C(=O)NC(=S)/C=C1/N(C)c2ccccc2C1(C)C
COc1cc2c(C#CCCO)c(-c3ccsc3)oc(=O)c2cc1OC
CC(=O)NC(c1ccc(C(C)C)cc1)c1ccc2cccnc2c1O (centres undefined)
O=C(Nc1cccc(C2=NCCN2)c1)Nc1cccc(C2=NCCN2)c1
Cc1ccc2c(c1)CCCN2C(=O)CCc1nc2ccccc2c(=O)[nH]1
COc1ccc2cc(CN(CC3CCCO3)C(=S)Nc3ccccc3)c(=O)[nH]c2c1 (centres undefined)
COc1ccc(Nc2nc3cc(-c4sccc4C)sc3c(=O)n2C)cc1OC
Cc1ccc2cc(CN(CC3CCCO3)C(=S)Nc3ccccc3)c(=O)[nH]c2c1C (centres undefined)
CCOC(=O)N1CCC(NC(=O)c2ccc3c(c2)N=C(C)c2c(C)ccc(C)c2S3)CC1
O=C(Nc1ccc(Br)cn1)c1cccc2ccccc12
Cc1cc2c(cc1S(=O)(=O)Nc1ccc(F)cc1)n(C)c(=O)c(=O)n2C
CC(=O)Nc1ccc(S(=O)(=O)NC2=C(N3CCN(Cc4ccccc4)CC3)C(=O)c3ccccc3C2=O)cc1
N#Cc1c(-c2ccc(F)cc2)c(-c2ccc(F)cc2)nn(CCO)c1=O
C[C@@H]1CN([C@H](C)CO)C(=O)c2cc(NS(=O)(=O)c3ccc(Cl)cc3)ccc2O[C@@H]1CN(C)Cc1ccc(-c2ccccc2)cc1
COc1ccc2c3c([nH]c2c1)[C@H](CO)N(C(=O)C1CCOCC1)CC31CCN(Cc2cccc(F)c2)CC1
Cc1cc(C(=O)N/N=C/c2ccc(N(C)C)cc2)c2ccccc2n1
